Here are results for 40 compounds from PubChem BioAssay.

A number with no mark means an inactive call. How the calls were made is not given here.

What is called inhibition is the drop in the measured response relative to a control, in per cent.

The experiment deals with Pantothenate synthetase (Mycobacterium tuberculosis (strain ATCC 25618 / H37Rv)) (UniProt P9WIL5). Kind of experiment: Coupled enzyme confirmation of inhibitors against recombinant Mtb PanC (AID 375).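 Further: 0% = full reaction with vehicle and 100% = no enzyme background.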 The settings on record: coupled enzyme assay; at 10 µM, hits give high values.
Sequence of Pantothenate synthetase (Mycobacterium tuberculosis (strain ATCC 25618 / H37Rv)) (P9WIL5 whole entry, looked up): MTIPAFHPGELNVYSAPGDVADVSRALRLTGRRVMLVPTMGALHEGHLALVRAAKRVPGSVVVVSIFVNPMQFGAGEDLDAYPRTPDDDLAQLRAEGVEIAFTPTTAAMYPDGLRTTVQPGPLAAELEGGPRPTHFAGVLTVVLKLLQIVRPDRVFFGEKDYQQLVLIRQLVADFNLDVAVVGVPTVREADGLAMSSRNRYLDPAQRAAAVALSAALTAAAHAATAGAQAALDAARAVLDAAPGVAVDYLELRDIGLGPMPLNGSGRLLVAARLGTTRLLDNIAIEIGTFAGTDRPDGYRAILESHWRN
With `Cc1ccc(C(=O)Nc2ccc3c(c2)OCO3)o1`, the inhibition was 0%.
The figure for `CCOC(=O)CNC(=O)CSc1nc(N)cc(N)n1` is 1%; for `O=C(O)C1CC=CCC1C(=O)NCc1ccccc1` (stereo not given) it is 1%; for `COc1ccccc1S(=O)(=O)Cc1ccc(C(=O)NCCN2CCCCCC2)o1` it is 0%.
`COc1ccc(C(=O)N2CCSC2=S)cc1OC`: the inhibition is 0%.
Consider `COc1ccc(CCNC(=O)c2cc3sc(Cl)cc3n2C)cc1OC`, for which the inhibition is 0%.
For the compound `CC(C)(C)NC(=O)Cn1c(=O)oc2ccc(Cl)cc21`, the inhibition is 0%.
On to `COc1ccccc1NC(=O)N(Cc1ccco1)Cc1cc2cccc(C)c2[nH]c1=O`, for which the inhibition is 2%.
`COC(=O)c1ccc2c(=O)n(CC3CCCO3)c(=S)[nH]c2c1` (stereo not given): the inhibition was 0%.
The figure for `CC(C)(C)c1cc(C(=O)O)nn1-c1ccccc1` is 0%; for `CCCS(=O)(=O)C(=C1Nc2ccccc2N1)S(=O)(=O)CCC` it is 1%.
The figure for `CS(=O)(=O)Nc1ccc(C(=O)NCc2ccco2)cc1` is 0%; for `CNC[C@H](O)c1cccc(O)c1` it is 0%; for `CCOc1ccc2[nH]c(O)c(NC(C)=O)c2c1` it is 0%.
Turning to `CCN1CCN(C(=O)C2CC(c3ccc(F)cc3)=NO2)CC1` (stereo not given), the inhibition was 0%.
The figure for `COC(=O)c1ccccc1S(=O)(=O)N(Cc1cc2cc3c(cc2[nH]c1=O)OCO3)C1CCCCC1` is 1%; for `Cc1cccn2cc(-c3ccccc3)nc12` it is 0%; for `O=C(Nc1nc(-c2cccs2)cs1)c1cccc(S(=O)(=O)N2CCCCC2)c1` it is 0%.
In the case of `CCCC(=O)Nc1ccc(NC(=O)c2ccccc2OC)cn1`, the inhibition is 0%.
Take `CCc1ccc2[nH]c(=O)c(C(c3nnnn3CC3CCCO3)N3CCN4CCCC4C3)cc2c1` (stereo not given): the inhibition is 4%.
With `c1ccc2c3nnc4n(c-3nc2c1)CCCS4`, the inhibition was 1%.
The figure for `COC(=O)C1(C)NC(c2ccco2)C2C(=O)N(c3ccc(C)cc3)C(=O)C21` (stereo not given) is 4%; for `Cc1cnc(NC(=O)CSc2nnc(COc3c(C)cccc3C)o2)s1` it is 8%; for `COCCOC(=O)C1=C(C)OC(N)=C(C#N)C1c1ccc2c(c1)OCO2` (stereo not given) it is 0%.
The figure for `O=C(NCc1cccs1)c1cc2c(s1)CS(=O)(=O)C2` is 1%.
As for `c1ccc2c(c1)nc(NCCN1CCOCC1)c1nncn12`, the inhibition is 2%.
The figure for `COC(=O)CN1C(=O)C2(C(C#N)=C(N)Oc3c2c(C)nn3-c2ccccc2)c2ccccc21` (stereo not given) is 3%; for `CC[N+](C)(CC)CCOC(=O)C(O)(c1ccccc1)C1CCCCC1` (stereo not given) it is 0%.
The figure for `CC(C)(C)n1ncc2c(=O)n(CC(=O)NCCc3ccccc3)cnc21` is 4%; for `CCCOc1ccc(S(=O)(=O)NCCCN2CCOCC2)c2ccccc12` it is 0%.
Regarding `CN1CCN(C2=Nc3cc(Cl)ccc3Nc3ccccc32)CC1`, the inhibition was 8%.
Regarding `O=C(CCn1[nH]c(=O)c2ccccc2c1=O)NCCO`, the inhibition was 0%.
The figure for `N=c1ncn(CC(O)CN2CCOCC2)c2nc(N3CCOCC3)[nH]c12` (stereo not given) is 0%; for `O=C(CN1C(=O)COCC1=O)N1CCOCC1` it is 0%; for `COCCn1c(=N)c(C(=O)NCCc2ccccc2)cc2c(=O)n3cccc(C)c3nc21` it is 3%.
The figure for `CCn1nnnc1SCC(=O)Nc1nc(-c2cccs2)cs1` is 0%; for `CCc1cccc2c(=O)c(C(=O)NCCN3CCOCC3)c[nH]c12` it is 10%.
As for `COc1ccc2nc3oc(C(=O)NC4CCN(Cc5ccccc5)CC4)cc3cc2c1`, the inhibition was 1%.
The figure for `CC(C)(C)NC(=O)CC(CC(=O)O)c1ccccc1` (stereo not given) is 0%; for `CCOc1cc2[nH]c(=S)n(CC3CCCO3)c(=O)c2cc1OCC` (stereo not given) it is 9%.
